A selection: hits, their analogues and other compounds. The true share with any hit is near 3.5%.
GPR151 ag: activates the human receptor GPR151; Q8TDV0; activation, % at 11.2 µM; actives 1% (n = 650,000); PathHunter beta-arrestin GPR151 cells, luminescence; in the data active means activation above about 4.9%;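 further: 0% = median of compound wells and 100% = cells with positive control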
Target sequence (Q8TDV0 whole entry, looked up): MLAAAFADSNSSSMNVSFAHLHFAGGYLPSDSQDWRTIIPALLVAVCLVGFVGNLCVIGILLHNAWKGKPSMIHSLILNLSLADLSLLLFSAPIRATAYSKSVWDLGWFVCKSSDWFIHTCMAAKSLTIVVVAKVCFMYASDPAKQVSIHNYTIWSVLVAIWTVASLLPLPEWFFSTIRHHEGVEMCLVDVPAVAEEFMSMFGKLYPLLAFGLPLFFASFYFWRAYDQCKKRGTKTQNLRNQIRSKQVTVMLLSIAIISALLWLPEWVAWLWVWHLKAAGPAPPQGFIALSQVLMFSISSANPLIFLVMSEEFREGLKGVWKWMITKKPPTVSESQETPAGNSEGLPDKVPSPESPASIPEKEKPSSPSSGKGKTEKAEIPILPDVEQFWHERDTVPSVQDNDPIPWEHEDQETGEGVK
FBW7 activator: activators of human E3 ligase FBW7; Q969H0; actives 0.13% (n = 650,000); normalized activity (activation), % at 26.1 µM; AlphaScreen FBW7–phospho-cyclin E peptide binding, activator screen; in the data active means normalized activity above about 1.9%;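 further: purified mutant Fbw7 with reduced substrate affinity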
MITF inh: blocks human microphthalmia-associated transcription factor; O75030; AlphaScreen MITF homodimerization, bead proximity signal; inhibition, % at 2.6 µM; actives 0.91% (n = 650,000); in the data active means inhibition above about 50%;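 further: 0% = vehicle wells with protein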
TEAD-YAP inh: TEAD-YAP interaction inhibition | inhibition, % at 9.12 µM | HEK-TIYL cells, TEAD-Gal4/YAP UAS-luciferase luminescence | actives 1.4% (n = 640,000); in the data active means inhibition above about 32%;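 further: 0% = median of test compound wells and 100% = reference inhibitor wells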
MITF confirm: human MITF inhibition, confirmation. actives 16% (n = 4,700). inhibition, % at 2.6 µM. shares compounds with MITF inh. AlphaScreen MITF homodimerization, biotin/His-MITF beads. AID 1259372;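 active means inhibition above a cutoff derived from the DMSO control wells, cut at about 28% in these data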;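 further: 0% = MITF dimer wells with DMSO only; inhibitors lower the bead chemiluminescence by keeping MITF from dimerizing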
AlphaScreen DR: optically interferes with AlphaScreen signal in dose response. shares compounds with MITF inh. IC50, µM. AlphaScreen optical interference counterscreen, cell-free. actives 6% (n = 480). AID 1259373; call rule not given here
AlphaScreen intf2: AlphaScreen optical interference, counter-screen; shares compounds with MITF inh; LysRS AlphaScreen counterscreen, signal interference, triplicate; inhibition, % at 2.6 µM; actives 7.6% (n = 4,700);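 active means inhibition above a cutoff derived from the DMSO control wells, cut at about 30% in these data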
Starred values were filed as active, the others as inactive; . = no result given.

SMILES	GPR151 ag	FBW7 activator	MITF inh	TEAD-YAP inh	MITF confirm	AlphaScreen intf2	others
Brc1ccc(-c2nnc3sc(CN4CCCCC4)cn23)cc1	1	1	67*	-20	-2	-3
COc1cc(CN2CCC(C(=O)NC3CCCC3)CC2)ccc1O	0	0	60*	5	-16	2
O=C(c1cc2c(ccc3ccccc32)oc1=O)N1CCOCC1	0	0	-6	-29	.	.
O=P(O)(O)C(O)(CCNC(=S)Nc1ccccc1)P(=O)(O)O	-1	0	85*	4	67*	6	AlphaScreen DR=>6.8
Cc1ccc(C(C)C)cc1OCCN1CCOCC1	0	0	51*	14	-11	-7
Cc1ccc(C(=O)Cn2c(C(=O)O)cc3ccccc32)cc1	1	0	-2	4	.	.
CCc1nc(SCC(=O)Nc2ccc(C(C)=O)cc2)c2c(=O)n(C)c(=O)n(C)c2n1	0	0	9	11	.	.
COc1cccc(CN2CCC(N3CCN(c4ccccc4OC)CC3)CC2)c1	-3	0	56*	3	-4	-3
CN(C)CCOCCOc1ccccc1-c1ccccc1	1	0	87*	1	41*	22	AlphaScreen DR=>6.5
Cc1ccc(OCCCCN2CCCC2)c([N+](=O)[O-])c1	0	0	83*	4	-8	-2
CN(CCc1ccccn1)C(=O)COc1ccc2ccccc2c1	-1	1	84*	-22	-10	4
O=C(CN1CCN(Cc2nc(-c3ccco3)cs2)CC1)N1CCCC1	0	-1	60*	-4	9	5
COc1cc(CN2CCC3(C=Cc4ccccc43)CC2)cc2c1OCO2	-1	.	.	.	.	.
CC(=O)C1=C(O)C(=O)N(CCN2CCOCC2)C1c1ccc(O)cc1 (centres undefined)	1	0	2	-1	.	.
COc1cc(C(=O)/C=C/Nc2ccccc2C)cc(OC)c1OC	2	0	1	-29	.	.
COc1cc(OC)c(OC)cc1CN1CCN(Cc2cccnc2)CC1	-2	0	82*	-4	7	21
COc1ccc(/C=N/Nc2cc(-n3cc(C)cn3)ncn2)c(OC)c1	-1	0	-6	-3	.	.
Cn1c(SCC(=O)O)nnc1-c1cnccn1	0	0	61*	-5	9	7
Nc1nc(SCC(=O)Nc2ccc(F)cc2F)n[nH]1	-2	0	18	2	.	.
O=C(Cc1csc(N2CCOCC2)n1)NNC(=S)Nc1ccc(Cl)cc1Cl	-1	0	17	-3	.	.
O=C(CCCCCN1C(=O)c2ccccc2C1=O)Nc1ccccc1	0	0	3	-8	.	.
CSCCC(=O)N1CCCC(C(=O)Nc2ccc(-c3cccc(F)c3)cc2)C1 (centres undefined)	2	0	5	-7	.	.
COc1ccc(CN2CCN(C(=O)c3ccncc3)CC2)cc1	2	0	75*	-1	4	16
CCc1nc(NCCCCCO)c2nnn(Cc3ccccc3F)c2n1	1	0	59*	12	6	15
COc1cc(CN2CCC(C(=O)N3CCCC(C)C3)CC2)cc(Br)c1O (centres undefined)	-1	1	52*	-1	-7	-4
SMILES	GPR151 ag	FBW7 activator	MITF inh	TEAD-YAP inh	MITF confirm	AlphaScreen intf2	others
CCOc1cccc2sc(NC(=O)c3ccc(Cl)cc3Cl)nc12	0	0	4	4	.	.
O=C(c1ccc(F)cc1)N1CCN(Cc2cccc(Br)c2)CC1	-1	0	58*	9	-7	-6
Cc1ccc(S(=O)(=O)N2CCOCCOCCN(S(=O)(=O)c3ccc(C)cc3)CCOCCOCC2)cc1	1	0	-5	-3	.	.
COc1cc(OC)c(OC)cc1CN1CCN(C2CCN(Cc3ccccc3)CC2)CC1	-2	0	59*	-2	2	1
COc1ccc(Br)cc1C(=O)N/N=C/c1ccccc1F	-1	0	67*	-2	7	7
CCOC(=O)c1c(NC(=O)c2ccc(S(=O)(=O)N(CCOC)CCOC)cc2)sc2c1CCN(C(=O)OCC)C2	-1	0	-8	-13	.	.
Cc1nn(C)c(C)c1NC(=O)CSc1nnc(C(c2ccccc2)c2ccccc2)n1C	2	0	13	-2	.	.
COc1ccc(/C=N/Nc2nncc(-c3ccccc3)n2)cc1Br	0	0	65*	-4	-11	-9
O=C(Nc1nc(-c2ccccn2)cs1)C1CC1	-1	0	35	-27	.	.
COc1ccc(CN2CCN(C(=O)c3ccccc3F)CC2)cc1Br	0	0	54*	-3	27	-10
Nc1nc2ccc(OC(F)(F)F)cc2s1	-2	0	-8	-18	.	.
OC(CNC1CCN(Cc2ccccc2)C1)COCc1ccccc1Cl (centres undefined)	-1	0	55*	6	-9	0
COC(=O)c1ccc(-c2cccc3c2OC(CNC(=O)c2noc4c2CCCC4)C3)nc1 (centres undefined)	3	0	-7	-7	.	.
COC(=O)c1ccc(/C=N\NC(=O)CNc2ccc(C)cc2)cc1	1	0	1	-2	.	.
CCc1cccc(C)c1NC(=O)c1cc2ccccc2oc1=O	2	0	4	-8	.	.
COc1ccc(CN2CCN(C3CCC(C)CC3)CC2)c(OC)c1 (centres undefined)	0	0	69*	7	4	15
OC(CNCC(c1ccco1)N1CCCC1)COc1ccccc1 (centres undefined)	-2	0	54*	6	-4	1
CCOC(=O)/C(C#N)=C/c1ccc(OC(=O)c2ccccn2)cc1	-3	-1	61*	17	26	54*
O=C1NC(=O)C(=Cc2ccc(OS(=O)(=O)c3ccc(Cl)cc3)cc2)C(=O)N1	-1	0	13	-5	.	.
CC(C)CC(=O)N1CCN(CCCc2ccccc2)CC1	0	0	52*	12	6	2
CCOC(=O)c1c(C)n(C)c2cc(-c3ccccc3)c(O)cc12	2	0	2	-27	.	.
CCCN1CCN(C(=O)C2CCCN(c3nc4ccc(OCC)cc4s3)C2)CC1 (centres undefined)	0	0	62*	-3	15	11
OC1CCN(c2cc(-c3cccnc3)nc(-c3ccccc3)n2)CC1	-1	0	71*	12	5	12
OC(CNCC(c1ccco1)N1CCCC1)COCc1ccccc1Cl (centres undefined)	0	0	61*	12	-11	1
Cc1cccc(N2CCN(C(=O)c3ccc4c(c3)NC(=O)c3ccccc3N4)CC2C)c1 (centres undefined)	2	0	1	-4	.	.
Cc1c(C(=O)N2CCN(c3cccc(Cl)c3)CC2)sc2ncn(Cc3ccccc3F)c(=O)c12	1	0	-3	-3	.	.
CCOc1cc(C(=O)Nc2ccccc2CC)ccc1OC	1	0	12	10	.	.
COc1ccc(N/C=C/C(=O)c2ccc(OC)c(OC)c2)cc1	1	0	-8	-6	.	.
COC(=O)c1ccc2nc(C)cc(Nc3ccc(OC)cc3)c2c1	0	0	5	-6	.	.

Source: PubChem BioAssay (The Scripps Research Institute Molecular Screening Center)
